Cruzain Triton – cruzain (T. cruzi) inhibition with detergent. Potency, µM, usual class: inhibitors. P25779. actives 0.43% (n = 200,000). purified cruzain, Z-FR-AMC fluorescence, 0.01% Triton. AID 1478; further: nearly all actives have a fitted effect of over 40% in size
Target sequence (P25779 123-467 limits assumed): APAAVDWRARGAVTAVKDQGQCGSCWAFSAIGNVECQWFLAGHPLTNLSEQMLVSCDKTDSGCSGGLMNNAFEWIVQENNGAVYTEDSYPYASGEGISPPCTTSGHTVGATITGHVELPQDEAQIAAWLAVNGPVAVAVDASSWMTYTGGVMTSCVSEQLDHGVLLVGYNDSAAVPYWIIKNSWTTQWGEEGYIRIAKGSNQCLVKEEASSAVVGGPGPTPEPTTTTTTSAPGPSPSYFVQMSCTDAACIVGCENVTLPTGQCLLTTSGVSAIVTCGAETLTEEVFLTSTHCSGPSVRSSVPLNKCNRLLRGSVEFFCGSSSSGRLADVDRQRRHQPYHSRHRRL
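15 min RT preincubation of 1.5 nM cruzain with compound, then 2 uM Z-FR-AMC added; kinetic AMC fluorescence, 60 s delta. Triton X-100 0.01%, pH 5.5.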
Cruzain noTriton – blocks cruzain activity in detergent-free assay; P25779; purified cruzain, Z-FR-AMC fluorescence, no detergent; Potency, µM, most hits filed as inhibitors; actives 2.3% (n = 200,000); further: nearly all actives have a fitted effect of over 40% in size
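Detergent-free condition (0.00005% Triton X-100) in acetate buffer pH 5.5 with DTT. 1.5 nM enzyme and compound were pre-mixed 15 min, then 2 uM Z-FR-AMC substrate added; reaction progress from fluorescence change between first and third reads (60 s).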
Hits are given with their value; i = inactive; ? = inconclusive. Most compounds without a hit are left out; they make up all but 2.6% or so of the library. The call rests on the fitted dose curve; in most records, active means well fitted curve in the direction sought with a large enough effect; inconclusive means small, poorly fitted or top-dose-only effect, or another doubt; inactive means no such curve, though single readings can be large; an effect the other way counts as inactive or inconclusive.

SMILES	Cruzain Triton	Cruzain noTriton
Cc1occc1C(=O)NNC(=O)c1ccc(F)cc1	i	i
C/C(=N/NC(=O)c1ccc(C)s1)c1cccc(NC(=O)COc2ccc(Cl)cc2Cl)c1	i	13µM
O=c1c2c(nc3c(-c4ccc(Cl)cc4)c[nH]n13)CCCC2	i	i
Cc1ccc(CNC(=O)C(=O)NCC(c2cccnc2)N2CCN(c3ccccc3F)CC2)cc1 (stereo not given)	i	?
COc1ccc(OC)c(-c2[nH]nc3c2C(c2ccco2)C(C#N)=C(N)O3)c1 (stereo not given)	i	i
CC1Cc2cc(S(=O)(=O)CCC(=O)NCc3ccccc3Cl)ccc2N1C(=O)C1CC1 (stereo not given)	i	i
Cc1ccc(Nc2cccccc2=O)cc1	i	i
O=C(N/N=C/c1cccc([N+](=O)[O-])c1)c1ccc2c(c1)OCCO2	i	i
O=C(Nc1ncc(S(=O)(=O)c2ccc([N+](=O)[O-])cc2)s1)c1ccc2ccccc2c1	i	20µM
O=C1/C(=C/c2ccccc2)NC(=S)N1C(c1ccccc1)c1ccccc1	i	20µM
CC(C)c1nc(SCC(=O)Nc2ccc3c(c2)OCCO3)c2c(=O)n(C)c(=O)n(C)c2n1	i	i
CC(C)CC(NS(=O)(=O)c1ccc2c(c1)oc(=O)n2C)C(=O)NCCc1ccc(Cl)cc1 (stereo not given)	i	i
O=[N+]([O-])c1ccc(Oc2ccc(-c3cnc4ccccc4n3)cc2[N+](=O)[O-])cc1	i	?
COC(=O)c1cc2c(=O)n3ccccc3nc2n(C)c1=N	11µM	?
O=C(Nc1nc(-c2ccncc2)cs1)c1ccco1	i	15.8µM
CN(C)c1ccc(/C=C2\SC(=O)N(CC(O)Cn3c4ccccc4c4ccccc43)C2=O)cc1 (stereo not given)	i	5.01µM
COc1ccccc1/C=C/C=N/n1c(-c2cc(C)[nH]n2)n[nH]c1=S	i	i
COc1cccc(/C=C2\N=C(c3c(-c4ccccc4)noc3C)OC2=O)c1OC	i	i
COC(=O)c1ccc(C(NC(=O)OCc2ccccc2)/C(C)=C/[C@@H](C)C(=O)NCCN2CCOCC2)cc1 (stereo not given in full)	i	?
Cc1ccc(C(=O)COC(=O)c2cc(-c3cccs3)nc3ccccc23)cc1	i	?
CCCCOc1ccc(C(=O)Nc2cc(-c3ccc(C)cc3)no2)cc1	i	i
C=Cc1ccc(Cn2nc(-c3ccc(C)c(S(=O)(=O)N(CC)CC)c3)ccc2=O)cc1	i	?
CCc1ccc2[nH]c(=O)c(CN(Cc3ccccc3)Cc3nnnn3Cc3ccco3)cc2c1	i	i
CCc1ccc2c(c1)C(c1ccc([N+](=O)[O-])cc1)=NNC(c1ccc(Br)cc1)=N2	i	10µM
O=C(C1CCN(S(=O)(=O)c2cccc3nsnc23)CC1)N1CCc2ccccc2C1	i	i
SMILES	Cruzain Triton	Cruzain noTriton
CC(C)c1nnc(NC(=O)CCC(=O)NCc2cccs2)s1	i	i
O=C(Nc1nnc(CCS(=O)(=O)c2ccc3ccccc3c2)s1)c1cccs1	i	?
COc1cccc(NC(=O)CSc2nnc(COc3ccc4c(c3)CCCC4)o2)c1	i	i
C=CCn1c(=N)c(C#N)cc2c(=O)n3ccccc3nc21	28µM	?
CCCC(=O)Nc1nc(C)c(-c2csc(Nc3ccc(Cl)cc3)n2)s1	i	12.6µM
Cc1cc(C(=O)N/N=C2\CC(=O)CC(C)(C)C2)c(C)n1-c1ccccc1	i	i
O=C(c1cc(C(=O)NCc2ccc(Cl)cc2)c(=O)n(Cc2ccc(Cl)cc2)c1)c1cc(F)ccc1O	i	16µM
COc1ccc(N2CCC(CNC(=O)Nc3cccc(OC)c3)C2)cc1 (stereo not given)	i	?
Cc1ccc2c(c1)c1c3n2CCN(C(=O)c2cccc(C(F)(F)F)c2)C3CCC1 (stereo not given)	i	0.63µM
N#CC(c1ccccc1)N(CCCCl)C(=O)c1ccccc1 (stereo not given)	i	i
Nc1ccc2nc(-c3cc(Cl)c(N)c(Cl)c3)[nH]c2c1	?	15.8µM
COc1cccc(-c2csc(N3CCN(C(=S)Nc4ccc(Cl)cc4)CC3)n2)c1	i	25µM
CC(C)(C)C(=O)NC(=S)NNC(=O)c1sc2ccccc2c1Cl	i	i
COc1cc(/C=C2/C(=N)N3C=CSC3=NC2=O)ccc1OCCCOc1c(C)cccc1C	i	i
N#C/C(=C\c1ccc(-c2ccccc2)o1)C(=O)Nn1cnnc1	i	i
O=c1cc(CN2CCN(Cc3ccccc3)CC2)c2cc(Cl)ccc2o1	i	i
O=[N+]([O-])c1cc(-c2cnc3ccccc3n2)ccc1Oc1ccc(Br)cc1	i	25µM
CS(=O)(=O)N(CC(=O)N/N=C/c1cc([N+](=O)[O-])ccc1Cl)c1ccccc1	i	i
C/C(Cn1nnc2ccccc21)=N\NC(=O)c1cccc(Br)c1	i	i
Cc1cc(C)nc(/N=C(/NC(=O)Nc2ccc(Cl)c(Cl)c2)Nc2cccc(Cl)c2)n1	i	7.9µM
COc1ccc(S(=O)(=O)n2nc(OC(=O)c3ccc(C)cc3)cc2N)cc1	i	i
COc1ccccc1Cn1nnc2c(=O)[nH]c(C3CCN(C(=O)c4ccc(F)cc4)CC3)nc21	i	?
COc1ccc(S(=O)(=O)n2nc(OC(=O)c3ccccc3)cc2N)cc1	i	i
Clc1ccc2nc(-c3ccccc3)[nH]c2c1	i	i
CC(C)CCn1c(SCC(=O)N2CC(=O)Nc3ccccc32)nc2scc(-c3cccs3)c2c1=O	i	13µM
SMILES	Cruzain Triton	Cruzain noTriton
Cc1ccc(NC(=O)Cc2coc3c(C)c(C)ccc23)c(C)c1	i	i
COc1ccc(C2CC(=O)c3cc(-c4nc(-c5cccc([N+](=O)[O-])c5)cs4)c(=O)n(-c4ccc(F)cc4)c3C2)cc1 (stereo not given)	i	1µM
CCOc1ccc(-c2nnc(SCC(=O)Nc3cccc(Cl)c3C)o2)cc1	i	?
CC(=O)c1sc2ccccc2c1OC(=O)c1ccco1	i	i
O=C1S/C(=C/c2ccccc2)C(=O)N1CC(O)Cn1c2ccccc2c2ccccc21 (stereo not given)	i	i
COc1ccc(C(=O)Nc2c3c(nn2-c2cccc(Cl)c2)CS(=O)C3)cc1 (stereo not given)	i	i
NC1=Nc2ccccc2Oc2ccccc21	?	25µM
CCOC(=O)N1CCN(C(=O)CS(=O)(=O)c2cn(Cc3ccccc3C)c3ccccc23)CC1	i	i
Cc1ccc(C(=O)c2cn[nH]c2-c2cc(Cl)ccc2O)cc1	i	i
COc1ccc(CN=CC2=C(O)CNC2=O)cc1	i	i
CN(CCc1ccc(Cl)c(Cl)c1)[C@H]1CCCC[C@H]1N1CCCC1	i	i
COc1cccc(CNC(=O)C2(c3cccs3)CCOCC2)c1	i	i
COc1ccccc1OCCN1CSC(=S)N(C)C1	?	20µM
O=C(CSc1nc2ccc(NC(=O)CSc3nnnn3-c3ccccc3)cc2s1)Nc1ccccc1	i	5µM
Cc1ccc(C)c(N2CCN(S(=O)(=O)c3ccc(C4CCCCC4)cc3)CC2)c1	i	i
COc1cc2c(cc1OC)-c1cc(N3CCCCCC3)nc(=O)n1CC2	i	13µM

Assay outcomes from PubChem.
